Out of some 2,500 compounds screened, about 2,100 (84%) were called active. So high a share suggests a set chosen from earlier hits. Only a sample is shown. Entries with a potency or affinity are not part of this list. Values without a mark were called inactive.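 How the source made its calls: active means toxic compounds, whose cell viability fell below 70% of untreated control cells; inactive means the rest.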
Assay: viability of uninfected HEp-2 cells – cell-based, HTS, cytotoxicity control for RSV inhibitor project, dose response (AID 2410);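 further: cells exposed to compound for six days before readout; 100% = median signal of untreated cell control wells on each plate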
Conditions: HEp-2 viability, luminescence, cytotoxicity counter-screen; series mostly up to 50 µM; viability: at the top concentration

SMILES | viability [%]
CC(=O)N1N=C(c2ccc(C)cc2)OC1c1cccnc1 (configuration not stated) | 87.4
OCc1cn(-c2ccccc2)nc1-c1ccc(Br)cc1 | 110
COc1ccc(-c2nn(-c3ccccc3)cc2/C=N/O)cc1 | 90.4
O=[N+]([O-])c1ccc(N/N=C/c2ccccc2)cc1 | 106
CC(Oc1ccc(F)cc1)C(=O)Nc1ccc2ccccc2c1 (configuration not stated) | 91.2
Cc1c(C)n(C)c2ccc([N+](=O)[O-])cc12 | 76.4
O=c1c2sccc2n(Cc2cc(=O)n3ccccc3n2)c(=O)n1-c1ccccc1 | 107
CN(Cc1nc2ccccc2c(=O)[nH]1)C(=O)c1cc(C2CC2)nn1-c1ccccc1 | 74.9
CCN(Cc1nc2ccccc2c(=O)[nH]1)C(=O)c1cc(C2CC2)nn1-c1ccccc1 | 75.5
COc1ccccc1/C=C/C(=O)NCC(=O)N/N=C(/C)c1ccc(Cl)cc1 | 74.3
Cc1nn2c(-c3ccc(F)cc3)ccnc2c1Br | 99.9
CC(=O)c1sc(-c2ccccc2Cl)nc1C | 92.1
O=C(Nc1ccon1)c1ccc(N2CCCCC2)c([N+](=O)[O-])c1 | 73
c1csc(-c2nc3c4ccccc4c4ccccc4c3[nH]2)c1 | 75
Cc1c(SCCO)c(=O)[nH]c2cc3c(cc12)OCO3 | 84
O=C(/C=C/c1ccc(O)c(O)c1)O[C@@H]1C[C@](O)(C(=O)O)C[C@@H](O)[C@H]1O | 93.9
COc1ccc2cc(CN(CCc3ccccc3)Cc3nnnn3Cc3ccco3)c(=O)[nH]c2c1 | 82.5
CCOC(=O)c1c(C)[nH]c(C(=O)COC(=O)C2(C)CC2(Cl)Cl)c1C (configuration not stated) | 79.6
O=c1nc(Nc2ccc(OCc3ccccc3)cc2)sc2ncccc12 | 73.7
Cc1csc(N(C)C(=O)CSc2nnc(COc3ccccc3C)o2)n1 | 97.9
COC(=O)c1ccc(NC2c3ncccc3C(=O)N2Cc2cccs2)cc1 (configuration not stated) | 88.2
Cc1[nH]c2ccccc2c1C(=O)CSc1ccccn1 | 91.8
CSc1nc2ccc(Nc3nc(N4CCOCC4)nc(N4CCOCC4)n3)cc2s1 | 82.1
Cc1ccc(Nc2nc(N3CCOCC3)nc(N3CCOCC3)n2)cc1Cl | 107
O=C(c1ccccc1Cl)N1CCN(c2ccccn2)CC1 | 78.8
CSc1nnc(Cn2c(=O)sc3ccccc32)n1CCc1ccccc1 | 97.2

SMILES | viability [%]
CCOC(=O)CSc1nnc(CNC(=O)c2ccc([N+](=O)[O-])cc2)n1C | 105
C#CCOCCOCCOCCNc1nc(N2CCN(C(=O)CCCCCCCCCCNC(=O)[C@@H]([C@H](C)O)n3cc(C)nn3)CC2)nc(N2CCN(C(=O)CCCCCCCCCCNC(=O)[C@@H]([C@H](C)O)n3cc(C)nn3)CC2)n1 | 77.9
Cc1ccccc1NC(=O)COC(=O)Cc1ccsc1 | 95.5
COc1ccc(S(=O)(=O)N2CCN(CCO)CC2)cc1-c1nnc2c3ccccc3c(C)nn12 | 105
Cc1cc(N2C(=O)CC(N3CCN(c4ccc(C(=O)c5cccs5)cc4)CC3)C2=O)no1 (configuration not stated) | 77
C/C(=N/OCO/N=C(/C)c1ccc(F)cc1)c1ccc(F)cc1 | 115
O=c1c(OC2OC(CO)C(O)C(O)C2OC2OC(CO)C(O)C(O)C2OC2OC(CO)C(O)C(O)C2O)c(-c2ccc(O)c(O)c2)oc2cc(O)cc(O)c12 (configuration not stated) | 81.7
CCC(=O)Nc1ccc(C(=O)OCc2ccccc2Cl)cc1 | 121
Cc1ccc(-n2c(=O)c3sccc3n(Cc3cc(=O)n4ccccc4n3)c2=O)cc1F | 115
COc1ccc(Br)cc1/C=C/C(=O)Nc1ccc2ccccc2c1 | 79
CCOc1cc(/C=N\Nc2nc(Nc3ccccc3)nc(N3CCOCC3)n2)ccc1OC(=O)c1ccco1 | 72.7
S=C(NCCc1ccccc1)N/N=C/c1cccc(Cl)c1Cl | 74.4
c1ccc2c(c1)OCCc1c-2[nH]c2ccccc12 | 99.2
COC(=O)c1ccc(Cn2c(CN3CCOCC3)nc3ccccc3c2=O)o1 | 116
CCn1c(=NC(=O)c2ccco2)sc2cccc(F)c21 | 91.8
CC(=NCc1ccco1)C1=C(O)c2ccccc2C1=O | 99
Cn1nnc(-c2ccc(OCc3ccccc3F)cc2)n1 | 96.7
CC/C(=N\Nc1ccc([N+](=O)[O-])cc1)c1ccccc1 | 112
COC(=O)c1cc2n3ccccc3c(C)c(-c3ccccc3)c-2c1C(=O)OC | 92
CCOc1ccc2nc(NC(=O)C(CCSC)NS(=O)(=O)c3cccs3)sc2c1 (configuration not stated) | 96
O=C(CSc1ccccn1)Nc1nc2c(ccc3ccccc32)s1 | 85.2
COCCn1c(-c2cccc(Br)c2)nc2c(c(=O)c3ccccc3n2C)c1=O | 81.5
COc1ccc(Cn2c(-c3ccccc3C)nc3c(c(=O)c4ccccc4n3C)c2=O)cc1 | 99.4
Cc1ccc(-c2nc3c(c(=O)c4ccccc4n3C)c(=O)n2Cc2ccco2)cc1 | 86.8
COCCn1c(-c2ccccc2Cl)nc2c(c(=O)c3ccccc3n2C)c1=O | 74.5
Nn1c(COc2ccccc2)nc2ccccc2c1=O | 88.4

— PubChem BioAssay AID2410 (Southern Research Specialized Biocontainment Screening …, 2010)
